BRCA1 expr act: increases BRCA1 expression; AID 624202; Potency, µM (series often up to 46.1 µM), inactives show top-dose activation, usual class: activators; 380,000 tested, 1.1% active; MCF7-BRCA1-FFLuc reporter, luminescence, 48 h; response scale: scaled: vehicle 0%, 10 µM genistein 100%; also: potency is read from the fitted curve at half-maximal effect; nearly all actives have a fitted effect of over 80% in size
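MCF7-BRCA1-FFLuc, 2000 cells/well; 2 h attach, 37 °C/5% CO2; compound 48 h; luciferase substrate 15 min; luminescence end-point. Norm. to genistein 10 microM max activation and DMSO; concentration-response curves fitted.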
PINK1 modulator: PINK1 expression modulation; 410,000 tested, 0.2% active; PINK1 immunofluorescence, high-content cytometry, 24 h; Potency, µM (doses to about 76.6 µM), without a hit: at the top dose activation (PINK1 increase), hits mostly activators; AID 624263; active = well fitted activation curve with a large enough effect; inconclusive = small, poorly fitted or top-dose-only effect; cell line not stated here; also: potency is read from the fitted curve at half-maximal effect; % of control where 0% means no effect; nearly all actives have a fitted effect of over 65% in size
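PINK1 protein level read as immunofluorescence by microplate cytometer in a fixed, stained stable cell line after 24 h exposure to five compound concentrations, with CCCP as control.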
TCR act: activates T cell receptor signaling | primary human leukocytes, anti-CD3, IL-2 HTRF, 48 h | Potency, µM (series often up to 9.22 µM), for inactives: top-dose activation of IL-2 secretion, usual class: activators | 330,000 tested, under 10 active | AID 504894; also: % of control where 0% means no effect
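1) Mix primary human leukocytes, a-CD3 beads and compound. 2) Incubate 48 hr. 3) Add HTRF IL-2 reagents (a-IL-2-K, a-IL-2-d2).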
Akt phos inh: Akt phosphorylation inhibition | Neuro2A IGF-stimulated pAkt S473 HTRF, 20 min; hits give low values | activity change, % for hits at 50 µM | 360,000 tested, 0.32% active; in the data active = activity change below about -80%; inconclusive = mostly about -51% to -80%; also: % is scaled to controls: 0 for no effect and ±100 for the full control effect
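Neuro2A cells in DMEM with 0.5% FBS, overnight at 37 deg C, given compound at single 50 µM final, then IGF (6 nM final) for 20 min at 37 deg C. Lysed; phospho-Akt Ser473 by HTRF after 24 h, 665/615 ratio.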
Starred values were filed as active, the others as inactive; i = inactive; ? = inconclusive; / = no result given; [ ] = another dose, or the depositor's remark. Compounds with a hit are over-represented: about 1.5% of the library has one in this group of screens. Unless noted, calls follow the shape of the dose curve; as a rule, active = well fitted curve in the direction sought with a large enough effect; inconclusive = small, poorly fitted or top-dose-only effect, or another doubt; inactive = no such curve, though single readings can be large; an effect the other way counts as inactive or inconclusive.

SMILES	BRCA1 expr act	PINK1 modulator	TCR act	Akt phos inh
Cc1cc2ncc(-c3ccccc3)nc2cc1C	?	2.0%	-11.3%	i
COc1ccc(O)c(CN2CCOc3c(cc(-c4cccc(OC)n4)cc3OC)C2)c1	/	1.1%	/	/
CC(C)N(CCO)Cc1nc(N2CCOCC2)c2cc(Cl)ccc2n1	/	0.7%	/	/
Nc1c(C(=O)Nc2ccc(Cl)cc2)oc2ccccc12	2.51µM*	5.2%	0.2%	i
Cc1cc(C(=O)O/N=C(\N)c2ccc(C(C)(C)C)cc2)no1	2.51µM*	2.0%	3.8%	i
CCOC(=O)C1=C(C)N=C2SC(C(=O)OC)=CC(=O)N2C1c1cccc(OC)c1 (centres undefined)	-9.5%	5.2%	-0.4%	i
COc1ccc(C(=S)NC2CCCCC2)cc1	?	0.7%	4.1%	i
CNC(=O)CSc1nnc(-c2ccncc2)n1Cc1ccccc1	-4.2%	-1.5%	0.9%	-111.8%*
O/N=C(/CCc1ccccc1)c1ccc2c(c1)OCCO2	2.82µM*	5.8%	6.0%	i
CCOC(=O)[C@@H]1[C@H]2COc3cc(OC)ccc3[C@H]2N2C(=O)N(c3ccc(C(F)(F)F)cc3)C(=O)[C@]12C	-25.4%	39.8µM*	0.3%	i
O=C(O)c1ccccc1-c1nc(-c2ccccc2)c(-c2ccccc2)[nH]1	-18.3%	-1.0%	-2.4%	i
CNc1ncc(C(=O)c2ccc(-c3ccccc3)cc2)s1	2.82µM*	2.6%	-4.0%	i
Cc1cc(C(=O)NCC2CCC3(CCN(Cc4ccccc4C)CC3)O2)n(C)n1 (centres undefined)	/	0.8%	/	/
Cc1c(C(=O)NCCc2cccnc2)cnn1-c1nccc(-c2ccccc2F)n1	/	-0.3%	/	/
CN(C(=O)COC(=O)CNS(=O)(=O)/C=C/c1ccccc1)C1CCS(=O)(=O)C1 (centres undefined)	0.4%	-1.0%	4.7%	-123.1%*
O=C(NCCCn1ccnc1)c1ccc2ccccc2c1	-18.9%	0.1%	4.3%	i
CSCC(=O)N1CCc2ccc(NC(=O)c3ccccc3Cl)cc2C1	10µM*	3.6%	-2.9%	i
CN1/C(=C\C=C2/C(=O)Oc3ccccc3C2=O)C(C)(C)c2ccccc21	18.5%	12.6µM*	-4.1%[46.1 µM]	i
CC(/C=N/NC(=O)Cc1cccs1)=C\c1ccccc1	?	10.0%	-0.3%[46.1 µM]	i
Cc1ccc(C)c(CSc2nnc(-c3ccccn3)n2N)c1	11.1%	-1.8%	-5.3%	i
CCCCN(CCCC)c1ccc(Cn2ccc3ccccc32)cc1	-76.0%	?	/	/
COC(=O)/C(=C\C(=O)c1ccccc1)Nc1cccc(C(F)(F)F)c1	10µM*	0.9%	-24.5%	i
COc1cccc(CNC(=O)c2ccc3c(c2)N(C)C(=O)C2CCCCN32)c1 (centres undefined)	/	1.4%	/	/
O=C1CC(N(CCc2ccccc2)C(=S)Nc2ccccc2)C(=O)N1c1ccccc1 (centres undefined)	-93.9%	25.1µM*	2.4%[46.1 µM]	i
COc1ccc2oc(-c3ccco3)cc(=O)c2c1	6.31µM*	-0.3%	-8.9%	i
SMILES	BRCA1 expr act	PINK1 modulator	TCR act	Akt phos inh
COc1ccc(C(C(=O)NC2CCCC2)N(C(=O)c2snc(-c3ccc(F)cc3)c2N)c2cccc(F)c2)cc1 (centres undefined)	-35.0%	?	-7.7%	i
CSc1nnc(CNC(=O)c2c(-c3ccccc3)noc2C)n1-c1ccc(F)cc1	/	0.7%	/	/
COC(=O)c1ccc(COC(=O)c2cccnc2Cl)cc1	12.6µM*	-0.7%	3.4%	i
O=C(O)c1ccc(N=NNc2cccc([N+](=O)[O-])c2)cc1	43.2%	1.9%	2.2%	i
COc1cc2nc(N3CCCN(C)CC3)nc(N(C)C)c2cc1OC	-42.5%	-0.4%	/	/
Cc1ccc2[nH]c(C(=O)NCc3nc(-c4cccc(NC(=O)c5cc(C)oc5C)c4)oc3C)cc2c1	/	5.6%	/	/
CCOC(=O)c1cnc(-c2ccccc2)nc1N	3.98µM*	?	/	i
CN(C)c1nc2ccc(OCCN3CCCCC3)cc2s1	11.2µM*	-4.7%	1.6%	i
Fc1ccc(N2CCN(Cc3ccc4c(c3)CN(Cc3cccn3-c3ncccn3)CCO4)CC2)cc1	/	-0.3%	/	/
Cc1cccc(NC(=O)c2cc(-c3cc(C)ccc3O)n[nH]2)c1	1.58µM*	4.0%	-8.7%	i
CC(C)c1ccc(NC(=S)Nc2ccc3cn[nH]c3c2)cc1	?	-0.9%	3.2%	i
O=C(NCCc1ccccn1)c1cc2ccccc2o1	10µM*	0.1%	-2.2%	i
CS(=O)(=O)NCCSCc1ccc(Cl)cc1	-0.4%	0.6%	1.0%	-107.6%*
Brc1ccc(-c2csc(N3CCOCC3)n2)cc1	11.2µM*	0.9%	-0.7%	i
N#CC1=C(N)OC2=C(C(=O)CC(c3ccco3)C2)C1c1ccc(OCc2c(F)cccc2Cl)cc1 (centres undefined)	12.7%	0.0%	7.8%	-112.2%*
Cc1ccc2[nH]nc(C(=O)N3CCOc4ccc(CN5CCc6sccc6C5)cc4C3)c2c1	/	4.2%	/	/
CCOC(=O)CNC(=O)/C=C/c1ccc2c(c1)OCO2	70.0%	-1.2%	-7.4%	i
COc1cc2nc(N(C)C)c(CNCc3cccc4ccccc34)cc2c(OC)c1OC	/	-0.5%	/	/
O=C(Nc1ccc(Cl)cc1)C1CCN(S(=O)(=O)c2ccc(Br)s2)CC1	/	17.8µM*	/	/
CC1CCN(C(=S)NC(=O)c2ccc(C(C)(C)C)cc2)CC1	1.6%	4.8%	0.0%	i
CC(=O)C1CCCN(C(=O)c2ccc3oc(CCc4ccccc4)nc3c2)C1 (centres undefined)	0.0%	-2.0%	-2.8%	i
COc1cc(Cl)c(CC(=O)NO)cc1OC	0.0%	0.3%	/	/
CC1CCN(C(=O)c2ccc3ccccc3c2)CC1	2.51µM*	-0.3%	2.7%	i
CN(CC(=O)NC1CCCC1)S(=O)(=O)c1cccc(Cl)c1	3.0%	0.9%	5.0%	i
Cc1ccn2c(Cc3ccccc3)c(-c3ccccc3)nc2c1	12.6µM*	0.8%	/	i
SMILES	BRCA1 expr act	PINK1 modulator	TCR act	Akt phos inh
CC(=O)c1cccc(NC(=O)c2cc(-c3cccs3)on2)c1	10µM*	9.6%	2.3%	i
O=c1c2ccccc2nc(-c2ccco2)n1Cc1ccccc1	7.94µM*	4.3%[38.3 µM]	-6.3%	i
CCOc1ccc(/C=C/C(=O)c2ccccc2)cc1	12.6µM*	2.5%	11.4%	i
CCOC(=O)C1=C(C)NC(=O)NC1c1cc(Br)c(O)c(OC)c1 (centres undefined)	2.4%	-1.0%	5.3%	-119.6%*
O=C(COc1cc(F)ccc1[N+](=O)[O-])Nc1ccc2c(c1)OCO2	3.55µM*	3.2%	0.6%	i
CC(C)C(=O)Nc1ccc(-c2nnc(-c3ccccc3)o2)cc1	169.6%	?	7.9%	i
O=C(CCCCn1c(=O)c2ccccc2n(CC(=O)Nc2ccc(F)cc2)c1=O)NCc1ccco1	-1.4%	-2.7%	-0.9%	i
O=c1c2cc(-c3ccccc3)sc2ncn1/N=C/c1ccco1	11.2µM*	-2.7%	-0.7%	-105.9%*
CCOC(=O)C1=C(C)N=C2SC(C(=O)OC)=CC(=O)N2C1c1ccc(F)cc1 (centres undefined)	-35.4%	8.0%[38.3 µM]	0.5%	-87.5%*
Cc1cccc(C2Nc3ccccc3C(=O)N2c2ccccc2)n1 (centres undefined)	-1.8%	/	2.2%	i
COc1cc(OC)cc(C(=O)Nc2nnc(NC(=S)Nc3ccccc3)s2)c1	-2.7%	0.3%	-2.6%[46.1 µM]	i
COc1ccc(CN2CCC(n3cc(C(=O)N4CCCC4)nn3)CC2)c(OC)c1C	/	-0.4%	/	/
CCN(CC)S(=O)(=O)c1cc([N+](=O)[O-])ccc1NNC(=O)Nc1ccc(Cl)c(Cl)c1	-73.2%	14.1µM*	2.3%	i

Compound activity from PubChem BioAssay.
